Screening results (PubChem)
TDP1 cell noCPT = qHTS for Inhibitors of human tyrosyl-DNA phosphodiesterase 1 (TDP1): qHTS in cells in absence of CPT; DT40 Tdp1-/- hTDP1 cells, no CPT, ATP luminescence, 48 h; Potency, µM (titrated, usually from 46.2 µM), without a hit: at the highest dose activity change, negative = growth inhibition, most hits filed as inhibitors; 420,000 tested, 15% active; AID 686978, 2013; also: potency is read from the fitted curve at half-maximal effect; nearly all actives have a fitted effect of over 55% in size
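Growth kinetics read by CellTiter-Glo luminescence after ≥48 hr at 37 °C. Cells: DT40 Tdp1-/- stably carrying human TDP1, 400 per well, compound exposure in the absence of CPT (DMSO vehicle).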
ALOX12 inh = Primary qHTS assay for inhibitors of human arachidonate 12S-lipoxygenase (ALOX12): Round 2 | Polyunsaturated fatty acid lipoxygenase ALOX12 (Homo sapiens), P18054 | purified 12hLO, xylenol orange hydroperoxide absorbance | Potency, µM (top dose mostly 108 µM), for inactives: top-dose activity change, negative = inhibition, most hits filed as inhibitors | 580,000 tested, 1.1% active | AID 1671190, 2021; also: potency is read from the fitted curve at half-maximal effect
Target sequence (P18054 whole entry, looked up): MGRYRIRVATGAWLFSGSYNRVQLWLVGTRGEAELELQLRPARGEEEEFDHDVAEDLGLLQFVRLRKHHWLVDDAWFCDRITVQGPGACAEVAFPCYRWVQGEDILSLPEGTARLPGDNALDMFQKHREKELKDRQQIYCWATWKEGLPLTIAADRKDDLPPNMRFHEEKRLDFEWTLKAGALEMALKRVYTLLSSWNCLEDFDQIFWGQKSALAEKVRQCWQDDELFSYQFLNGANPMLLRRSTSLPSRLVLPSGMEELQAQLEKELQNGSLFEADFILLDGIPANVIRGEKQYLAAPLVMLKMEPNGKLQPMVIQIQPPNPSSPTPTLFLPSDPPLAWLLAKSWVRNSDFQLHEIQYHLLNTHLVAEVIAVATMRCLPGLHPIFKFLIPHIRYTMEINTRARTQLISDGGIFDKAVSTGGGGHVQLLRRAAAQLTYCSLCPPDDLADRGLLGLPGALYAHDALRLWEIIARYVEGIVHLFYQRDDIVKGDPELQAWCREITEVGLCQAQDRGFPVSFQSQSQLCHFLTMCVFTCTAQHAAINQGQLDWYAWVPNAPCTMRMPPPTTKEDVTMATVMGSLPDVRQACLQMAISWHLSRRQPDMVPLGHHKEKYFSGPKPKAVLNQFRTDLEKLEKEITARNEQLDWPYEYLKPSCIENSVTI
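Purified human 12hLO (150 nM final) in 25 mM Hepes, 0.01% Triton X-100, pH 7.0 was preincubated 15 min at room temperature with compound. Then 40 uM arachidonic acid was added, 30 min. Hydroperoxide was read by Fe-XO absorbance ratio 573/405 nm.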
TDP1 cell CPT = qHTS for Inhibitors of human tyrosyl-DNA phosphodiesterase 1 (TDP1): qHTS in cells in presence of CPT. chicken DT40 Tdp1-/-;hTDP1 cells + 20 nM CPT, ATP luminescence, 48 h. AID 686979, 2013. Potency, µM (highest dose often 46.2 µM), for the others: at the highest dose activity change, negative = growth inhibition, usual class: inhibitors. 420,000 tested, 12% active; also: potency is read from the fitted curve at half-maximal effect; nearly all actives have a fitted effect of over 55% in size
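Chicken DT40 Tdp1-/- cells stably complemented with human TDP1 were seeded at 400 cells/well in medium containing 20 nM camptothecin, exposed to pin-transferred compounds, and grown at 37 °C for at least 48 hr. Viability was read as ATP luminescence.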
IL-1B inflam inh = qHTS for Inhibitors of Inflammasome Signaling: IL-1-beta AlphaLISA Primary Screen | THP-1 LPS/ATP IL-1B secretion, AlphaLISA, 16 h; active compounds read low | activity change, % at 57.5 µM | 360,000 tested, 4.7% active; in the data active = activity change below about -50%; inconclusive = mostly about -30% to -49%
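Secreted IL-1B measured by AlphaLISA bead assay after 16 h compound exposure of THP-1 cells; compounds (final up to 57.5 uM) added 1 h before LPS (250 ng/mL) and ATP (1.25 mM) stimulation; lower signal means less secretion.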
HT1080 IDH1KD tx = qHTS for induction of synthetic lethality in tumor cells producing 2HG: qHTS for the HT-1080-IDH1KD cell line. 360,000 tested, 2% active. Potency, µM (series often up to 46.1 µM), for the others: at the highest dose activity, negative = toxicity, hits mostly cytotoxic. HT-1080 IDH1 knockdown viability, ATP luminescence, 48 h;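 also: potency is read from the fitted curve at half-maximal effect; 0% = DMSO wells and -100% = cell-free medium wells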
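Cytotoxicity counter-line: IDH1KD HT-1080, 48 h, CellTiter-Glo. Curves classed by r2, magnitude and activity.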
HT1080NT lethal = qHTS for induction of synthetic lethality in tumor cells producing 2HG: qHTS for the HT-1080-NT fibrosarcoma cell line | Potency, µM (highest dose often 46.1 µM), without a hit: at the highest dose activity, negative = less viability, most hits filed as cytotoxic | HT-1080-NT fibrosarcoma viability, CellTiter-Glo ATP luminescence, 48 h | 360,000 tested, 1.6% active;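 also: NT is the 2HG producing partner of a matched IDH1 knockdown line; potency is read from the fitted curve at half-maximal effect; 0% = DMSO-treated cells and -100% = media-only wells without cells; nearly all actives have a fitted effect of over 55% in size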
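Compounds were tested in concentration-response format on HT-1080-NT cells for 48 hours at 37 degrees C. Cell viability came from CellTiter-Glo luminescence; curves were classified by r2, response magnitude and activity.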
* = called active by the depositor; ? = inconclusive; nt = not tested or not shown; [ ] = another dose, or the depositor's remark. Only a selection was taken, and hits are over-represented in it overall. Unless noted, calls follow the shape of the dose curve; as a rule, active = well fitted curve in the direction sought with a large enough effect; inconclusive = small, poorly fitted or top-dose-only effect, or another doubt; inactive = no such curve, though single readings can be large; an effect the other way counts as inactive or inconclusive. Unless noted, % is scaled to controls: 0 for no effect and ±100 for the full control effect.

SMILES	TDP1 cell noCPT	ALOX12 inh	TDP1 cell CPT	IL-1B inflam inh	HT1080 IDH1KD tx	HT1080NT lethal
Nc1nnnn1/N=C/c1ccccc1C(F)(F)F	18µM*	-16%	12µM*	0	10%	13%
CC(C)NC(=O)c1ccc(-n2nc(Sc3ccc(Cl)cc3)ccc2=O)cc1	nt	-5%	nt	nt	nt	nt
Cc1cc(Cl)ccc1C(=O)C1CCCN(C(=O)c2ccoc2)C1 (stereo unspecified)	15µM*	-3%	?	-7	-9%	-12%
CC(C)N(c1ccccc1)c1ccc(NC(=S)NCCN(C)C)cc1	21µM*	-20%	?	nt	21µM*	16µM*
COc1ccc(CCNC(=O)c2cc3c(=O)n4cccc(C)c4nc3n2C)cc1	?	?	2%	nt	nt	nt
CC(O)(c1cccc(F)c1)c1nc(-c2ccncc2)cs1 (stereo unspecified)	18µM*	6%	15µM*	15	?	?
Cn1ncc2c(=O)[nH]c(N)nc21	22%	9%	21%	19	4%	3%
COc1ccc(NC(=O)CSC2=Nc3ccccc3C3=NC(CCC(=O)NCc4ccco4)C(=O)N23)cc1 (stereo unspecified)	12µM*	5%	12µM*	nt	nt	nt
N#CCC(=O)N/N=C\c1cc(Br)ccc1OC/C=C/c1ccccc1	26µM*	12%	15µM*	-21	?	-19%
CC(C)C(=O)N1CCN(c2nc3c(s2)CC(C(=O)Nc2ccc(Cl)cc2)CC3)CC1 (stereo unspecified)	nt	32µM*	nt	nt	nt	nt
O=C(O)C(c1c[nH]c2cc(Cl)ccc12)N1CCN(C(c2ccccc2)c2ccccc2)CC1 (stereo unspecified)	nt	7.9µM*	nt	nt	nt	nt
CC(C(=O)N1CCCCC1)n1ncn2cccc2c1=O (stereo unspecified)	6%	-4%	-3%	6	16%	7%
COc1ccc(/C=C(\C#N)c2nc(-c3cc4ccccc4oc3=O)cs2)cc1OC	-3%	1%	4%	nt	nt	nt
COCCNC(=S)NCc1cccc(CNC(=S)NCCOC)c1	nt	-17%	nt	nt	nt	nt
Cc1ccc2oc(C(=O)Nc3ccc(F)cc3)cc(=O)c2c1	nt	18%	nt	nt	nt	nt
O=C(Nc1cccc(-c2cccc(Cl)c2)c1)C1CCN(Cc2ccc(CO)o2)CC1	?	0%	?	-81*	16µM*	16µM*
N#C/C(=C/c1ccc(SC(F)(F)F)cc1)c1ccccn1	nt	-20%	nt	nt	nt	nt
ClCCn1cnc2c(SCc3ccccc3Cl)ncnc21	0.82µM*	?	?	-67*	?	-21%
CCCCCCCCN1C(=O)[C@H](CC(=O)NCc2cccc3ccccc23)C[C@@]2(C(=O)OC)CC(C)(C)CC=C12	12µM*	-2%	-67%	0	?	?
COC(=O)C1=C(C)NC(C)=C(C(=O)OCC(C)C)C1c1ccccc1[N+](=O)[O-] (stereo unspecified)	5.2µM*	?	6.5µM*	-65*	26µM*	16µM*
COc1ccc(N2CCN(C(=O)Cc3csc(NC(=O)Nc4ccccc4OC)n3)CC2)cc1	16µM*	?	16µM*	-18	-11%	-11%
COc1ccccc1NS(=O)(=O)c1cccc(C(=O)N(C)Cc2cccs2)c1	23µM*	1%	23µM*	16	-6%	-2%
CCc1cccc(NC(=O)Cn2ncc3c([nH]c4ccc(C)cc43)c2=O)c1	4%	-29%	-1%	nt	nt	nt
